Test results taken from PubChem BioAssay AID1345085 (National Center for Advancing Translational Sciences (NCATS), 2018).
Records with an inconclusive call do not appear. A number with no mark means an inactive call. Activity calls are given as the source filed them. Calls come from the whole dose curve; as a rule, active = well fitted cell-killing curve with a large enough effect; inconclusive = small, poorly fitted or top-dose-only effect, or effect the other way; inactive = no such curve, though single readings can be large or run the other way.
% is set by controls: 0 for no effect and ±100 for the full control effect; potency is the fitted concentration of half-maximal effect.
Note: nearly all actives have a fitted effect of over 55% in size.

Each compound was assayed on SW626 (assay: Confirmatory qHTS for gynecologic anti-cancer compounds from libraries of approved drugs and bioactive compounds). Conditions: gynecologic cancer cell panel viability, ATPlite luminescence, 48 h; series mostly up to 57.6 µM; activity change, negative = viability loss: at the top concentration.
Excerpt: National Center for Advancing Translational Sciences [NCATS] Assay Overview: Chemotherapeutic drug responses vary from cancer to cancer and from patient to patient. These variations could be caused by a number of factors including patient genomic background, tumor mutations, tumor heterogeneity, and aspects of drug treatment. Chemotherapeutic drug resistance is also a common issue and can lead to ineffective treatment and patient death. Here we have profiled the cell killing effects of thousands of compounds to characterize the responses in three gynecological cancers, identify cancer-selective compounds, and understand the diversity of responses to these compounds from pan-cancer suppressors to single cell line selective compounds. In this assay, we screened a 7,914 compound drug library that included approved drug and bioactive compounds in six ovarian, three cervical, and two placental cancer cell lines using the ATPlite assay for cell viability. ATPlite is a luminescence based assay reliant on the conversion of a luciferase substrate to light in the presence of ATP. As a cytotoxic compound will suppress growth and decrease the number of cells, the concentration of ATP will decrease, and less light signal will be detected in the well. Hits were selected from the primary screen for follow-up confirmation. For the confirmation screens, the ovarian cancer cell lines included CAOV-3, SK-OV-3, SW 626, ES-2, PA-1, and TOV-21G. The cervical cancer cell lines included HeLa, Ca Ski, and C-33 A. The placental cancer cell lines included JEG-3 and JAR. HEK 293T cells were used as the control cell line to determine the selectivity index. The ATPlite assay was used to determine the IC50 values.
Assay Protocol Summary: 1,000 cells in 4 uL of media were dispensed into white, solid bottom 1536-well plates using a Multidrop Combi (Thermo Scientific). The Assay plates were incubated for 16 hours at 37 C with 5% CO2 in assay plates, followed by the addition of 23 nL of DMSO or drug dissolved in DMSO. . Each compound was assayed in 11 concentrations (1:3 dilution) from 57.5 uM to 0.977 nM, using the automated Wako 1536 Pin Tool workstation and incubated at 37 C with 5% CO2 48 hours. 4 uL of ATPlite, the ATP monitoring reagent, was then added to the each well of the assay plates using the Multidrop Combi reagent dispenser followed by incubation for 15 minutes at room temperature. The resulting luminescence was measured using the ViewLux plate reader.
With `CC(C)n1c(/C=C/[C@@H](O)C[C@@H](O)CC(=O)O)c(-c2ccc(F)cc2)c2ccccc21` the Potency was 1.37 µM (active).
With `Nc1ncn([C@@H]2O[C@H](CO)[C@@H](O)[C@H]2O)c(=O)n1` the “activity change, negative = viability loss” value was 0.885%.
`CC[C@@]1(O)C(=O)OCc2c1cc1n(c2=O)Cc2c-1nc1ccccc1c2/C=N/OC(C)(C)C` was tested, and the Potency was 0.217 µM (active).
With `Cn1c(=O)c(F)c(Nc2ccc(I)cc2F)c2c(=O)n(CC(O)CO)cnc21` (stereo not given) the Potency was 0.0544 µM (active).
`CN(C)c1ccc2nc3ccc(=[N+](C)C)cc-3sc2c1` was tested, and the Potency was 8.63 µM (active).
For `COc1cc2ncnc(Nc3ccc(F)c(Cl)c3)c2cc1OCCCN1CCOCC1`, the “activity change, negative = viability loss” value was -20.8%.
With `CNC(=O)c1ccccc1Sc1ccc2c(/C=C/c3ccccn3)n[nH]c2c1` the Potency was 21.7 µM (active).
In the case of `O=C(CCCCCCNC(=O)c1cnc(N(c2ccccc2)c2ccccc2)nc1)NO`, the Potency is reported as 7.69 µM (active).
In the case of `O=c1[nH]c(=O)n([C@H]2C[C@H](O)[C@@H](CO)O2)cc1Br`, the “activity change, negative = viability loss” value is reported as -12.2%.
With `CC[C@@]1(O)C(=O)OCc2c1cc1n(c2=O)Cc2cc3cc(O)ccc3nc2-1` the Potency was 0.217 µM (active).
In the case of `CCN(CC)CCOc1ccc(/C(=C(\Cl)c2ccccc2)c2ccccc2)cc1`, the Potency is reported as 89.1 µM (active).
`CS(=O)(=O)c1ccc(C(=O)Nc2ccc(Cl)c(-c3ccccn3)c2)c(Cl)c1` was tested, and the “activity change, negative = viability loss” value was 11.7%.
For `COc1cc(N2CCC(N3CCN(C)CC3)CC2)ccc1Nc1ncc(Cl)c(Nc2ccccc2S(=O)(=O)C(C)C)n1`, the Potency was 21.7 µM (active).
`CCN(CC)CCNC(=O)c1c(C)[nH]c(/C=C2\C(=O)Nc3ccc(F)cc32)c1C` was tested, and the Potency was 22.4 µM (active).
For `CCC1C(=O)N(C)c2cnc(Nc3ccc(C(=O)NC4CCC(N5CCN(CC6CC6)CC5)CC4)cc3OC)nc2N1C(C)C` (stereo not given), the Potency was 7.69 µM (active).
For `O=C1Cc2cc(CCN3CCN(c4nsc5ccccc45)CC3)c(Cl)cc2N1`, the “activity change, negative = viability loss” value was -0.656%.
In the case of `OCc1ccc(-c2ccc(-c3ccc(CO)s3)o2)s1`, the Potency is reported as 10.6 µM (active).
For `Oc1cn2c(n1)Nc1ccc(Cl)c(Cl)c1C2`, the “activity change, negative = viability loss” value was 2.36% [at 19.5 µM].
`O=c1cc(CN2CCOCC2)occ1OCCCCCSc1ccnc2cc(C(F)(F)F)ccc12` was tested, and the “activity change, negative = viability loss” value was 0.329%.
`COC(C)(C)CCn1nc(Nc2c(C)cccc2C)c2cnc(Nc3ccc(OCCN4CCCC4)c(F)c3)nc21` was tested, and the Potency was 19.3 µM (active).
Work on `Cc1cnc(CNC(=O)c2c(=O)c3ccc(N4CCCN(C)CC4)nc3n3c2sc2ccccc23)cn1` yielded an activity change, negative = viability loss of -6.28% [at 10.7 µM].
`CN(C)CCC(CSc1ccccc1)Nc1ccc(S(=O)(=O)NC(=O)c2ccc(N3CCN(Cc4ccccc4-c4ccc(Cl)cc4)CC3)cc2)cc1[N+](=O)[O-]` (stereo not given) was tested, and the Potency was 7.69 µM (active).
With `O=c1[nH]c(=O)n([C@H]2C[C@H](O)[C@@H](CO)O2)cc1F` the “activity change, negative = viability loss” value was 22.9%.
In the case of `C[C@@H](Oc1cc(-c2cnn(C3CCNCC3)c2)cnc1N)c1c(Cl)ccc(F)c1Cl`, the Potency is reported as 21.7 µM (active).
In the case of `Cc1nc(NC(=O)N2CCCC2C(N)=O)sc1-c1csc(C(C)(C)C)n1` (stereo not given), the “activity change, negative = viability loss” value is reported as -10.7%.
For `Cc1ccc(C(=O)Nc2ccc(CN3CCN(C)CC3)c(C(F)(F)F)c2)cc1C#Cc1cnc2[nH]ncc2c1`, the Potency was 1.72 µM (active).
With `Cc1cncc2cccc(S(=O)(=O)N3CCCN(C(=O)CN)C[C@@H]3C)c12` the “activity change, negative = viability loss” value was -17%.
With `S=c1nc[nH]c2nc[nH]c12` the Potency was 6.85 µM (active).
With `COc1cc(Nc2c(C#N)cnc3cc(OCCCN4CCN(C)CC4)c(OC)cc23)c(Cl)cc1Cl` the Potency was 19.3 µM (active).
With `CN1CCCC(n2nc(Cc3ccc(Cl)cc3)c3ccccc3c2=O)CC1` (stereo not given) the Potency was 27.3 µM (active).
`CC(C)Oc1ccc2c(=O)c(-c3ccccc3)coc2c1` was tested, and the Potency was 21.7 µM (active).
`C[C@]12CCC(=O)C=C1CC[C@@H]1[C@@H]2[C@@H](O)C[C@@]2(C)[C@H]1CC[C@]2(O)C(=O)CO` was tested, and the “activity change, negative = viability loss” value was -4.48%.
For `NC(=O)c1cnc(-c2ccc(C3(N)CCC3)cc2)c(-c2ccccc2)c1`, the Potency was 24.3 µM (active).
For `CC1(C)[C@@H](O)CC[C@]2(C)[C@H]3C(=O)C=C4[C@@H]5C[C@@](C)(C(=O)O)CC[C@]5(C)CC[C@@]4(C)[C@]3(C)CC[C@@H]12`, the “activity change, negative = viability loss” value was 16.5%.
With `CNCc1ccc(-c2[nH]c3cc(F)cc4c3c2CCNC4=O)cc1` the “activity change, negative = viability loss” value was -7.71%.
In the case of `Cc1c(C)n(Cc2ccc(-c3ccccc3C(=O)O)cc2)c2ccc(C(=O)N[C@@H](C)c3ccc([N+](=O)[O-])cc3)cc12`, the “activity change, negative = viability loss” value is reported as 30.1%.
`CN(C)C1CCN(C(=O)c2ccc(NC(=O)Nc3nc(N4CCOCC4)nc(N4CCOCC4)n3)cc2)CC1` was tested, and the Potency was 0.685 µM (active).
With `NC(=O)c1cccc2cn(-c3ccc([C@@H]4CCCNC4)cc3)nc12` the “activity change, negative = viability loss” value was -13.2%.
In the case of `CCN1C[C@H](C)n2c(c(O)c3c(=O)n(Cc4ccc(F)c(Cl)c4)nc(C(=O)NC)c32)C1=O`, the “activity change, negative = viability loss” value is reported as 7.26%.
`NC(=O)Nc1cc(-c2cccc(F)c2)sc1C(=O)NC1CCCNC1` (stereo not given) was tested, and the Potency was 0.306 µM (active).
